Test results as given in patent publication US20210230599, “STEM-LOOP COMPOSITIONS AND METHODS FOR INHIBITING INTERLEUKIN-8” (VITRISA THERAPEUTICS, INC., published 2021).

Each sequence was assayed against Interleukin-8 (IL8, CXCL8), C-terminal His-tagged (Homo sapiens, UniProt P10145 SEQ:1-72) (assay: competition; competition TR-FRET; Aptamer 116 variant). Conditions: tags: C-terminal His (Sino Biological); stem-loop; ssRNA; 2'-F G except 2'-OMe G at X (CGGU-GGGA-AACGU-GAGAU-GGXUU-GCCG); 2'-OMe A,C,U; 5' C6NH2; 3' idT.
Source text: 2′OMe modifications may impart higher duplex stability, increased metabolic stability in serum and vitreous, and may have greater coupling efficiency during synthesis compared to 2′F-containing nucleotides. The use of these nucleotides may also avoid the potential loss of the 2′F group during production, which can happen during deprotection steps and exposure to heat. To probe the effect of 2′F-G to 2′OMe-G substitution on target binding, variants of Aptamer 116 and 212 were synthesized where 2′F-G was selectively substituted with 2′OMe-G (Table 49) and assayed for activity by competition TR-FRET using ALEXA FLUOR® 647-labeled parent Aptamer 212. 2′OMe-G replacements were well tolerated in all positions of stem S1 (Aptamers 242-248).

| Sequence | binding signal |
| --- | --- |
| CGGUGGGAAACGUGAGAUGGGUUGCCG [listing 1 of 4 here] | > 10 fold worse than Aptamer 212 |

Same assay, conditions: tags: C-terminal His (Sino Biological); stem-loop; ssRNA; 2'-F G except 2'-OMe G at X (CGGU-GGGA-AACGU-GAGAU-GXGUU-GCCG); 2'-OMe A,C,U; 5' C6NH2; 3' idT

| Sequence | binding signal |
| --- | --- |
| CGGUGGGAAACGUGAGAUGGGUUGCCG [listing 2 of 4 here] | > 10 fold worse than Aptamer 212 |

Same assay, conditions: tags: C-terminal His (Sino Biological); stem-loop; ssRNA; 2'-F G except 2'-OMe G at X (CGGU-GGGA-AACGU-GAGAU-XGGUU-GCCG); 2'-OMe A,C,U; 5' C6NH2; 3' idT

| Sequence | binding signal |
| --- | --- |
| CGGUGGGAAACGUGAGAUGGGUUGCCG [listing 3 of 4 here] | > 10 fold worse than Aptamer 212 |

Same assay, conditions: tags: C-terminal His (Sino Biological); stem-loop; ssRNA; 2'-F G except 2'-OMe G at X (CGGU-GGGA-AACXU-GAGAU-GGGUU-GCCG); 2'-OMe A,C,U; 5' C6NH2; 3' idT

| Sequence | binding signal |
| --- | --- |
| CGGUGGGAAACGUGAGAUGGGUUGCCG [listing 4 of 4 here] | > 10 fold worse than Aptamer 212 |
